In the supplement of paper PMC6897291:
Where a name gives a salt, the structure may show the parent alone.

System: U-2932
Assay: growth inhibition by drug alone (1 - RLU/untreated control) (fraction); higher = stronger inhibition
Details: 177Lu-lilotomab satetraxetan 0 ug/ml
Description: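 U-2932 ABC-DLBCL cells were pretreated or not for 18 h with 1 ug/ml 177Lu-lilotomab satetraxetan (600 MBq/mg), washed and seeded (3000 cells/well) on 384-well plates pre-printed with the Selleck Cambridge Cancer Compound library. Viability was read by RealTime-Glo luminescence on days 3-6 after seeding. Effect = 1 - RLU/mean RLU of the 48 untreated no-drug control wells per plate; Bliss score = (M-E)/(1-Fa), with E the expected Bliss-additive effect.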

| SMILES | growth inhibition by drug alone (10 nM, time (day): 3) | growth inhibition by drug alone (10 nM, time (day): 4) | growth inhibition by drug alone (10 nM, time (day): 5) | growth inhibition by drug alone (10 nM, time (day): 6) | growth inhibition by drug alone (1000 nM, time (day): 3) | growth inhibition by drug alone (1000 nM, time (day): 4) | growth inhibition by drug alone (1000 nM, time (day): 5) | growth inhibition by drug alone (1000 nM, time (day): 6) |
| --- | --- | --- | --- | --- | --- | --- | --- | --- |
| O=C(c1ccc(OCCN2CCCCC2)cc1)c1c(-c2ccc(O)cc2)sc2cc(O)ccc12 [Evista (Raloxifene Hydrochloride)] | 0.0697 | 0.04 | -0.0859 | -0.131 | -0.0629 | -0.0257 | -0.102 | -0.132 |
| COc1cc2c(NC3CCN(C)CC3)nc(N3CCCN(C)CC3)nc2cc1OCCCN(C)C | 0.0324 | -0.0188 | -0.094 | -0.326 | -0.0483 | -0.0744 | -0.125 | -0.235 |
| CN1CC[C@H](c2c(O)cc(O)c3c(=O)cc(-c4ccccc4Cl)oc23)[C@H](O)C1 [Flavopiridol hydrochloride] | -0.0754 | -0.0311 | -0.0181 | 0.00401 | 0.957 | 0.967 | 0.974 | 0.979 |
| COc1cc(OC2CCN(C)CC2)ccc1Nc1ncc2c(n1)n(C1CCCC1)c(=O)n2C | -0.0462 | -0.0489 | -0.0615 | -0.034 | -0.165 | -0.184 | -0.206 | -0.247 |
| Cc1ccc(C(=O)Nc2ccc(CN3CCN(C)CC3)c(C(F)(F)F)c2)cc1C#Cc1cnc2cccnn12 | -0.0855 | -0.101 | -0.212 | -0.304 | 0.619 | 0.711 | 0.699 | 0.718 |
